Screens: PubChem, Broad Institute
PfHsp90 set2: growth inhibition of yeast expressing Plasmodium Hsp90. S. cerevisiae expressing PfHsp90, BacTiter-Glo ATP, 48 h; yeast lacking PDR1 and PDR3 efflux regulators. inhibition, % at 9.4 µM. 0.32% of 310,000 active. AID 504621;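 active = every replicate shows inhibition above about 80%, whatever the replicate mean, limit read from the data; inconclusive = mean inhibition reaches the set limit but some replicate falls short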;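 also: 0% = DMSO neutral controls and 100% = 20 µM radicicol positive controls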
SIRT5 inh: sirtuin-5 (human) deacylase inhibition; Q9NXA8; Purified SirT5, succinyl-peptide AMC, trypsin-coupled fluorescence; inhibition, % at 15 µM; 1.1% of 330,000 active; AID 652115; in the data active = inhibition above about 15%; inconclusive = no clear call, values can overlap the other calls
Target sequence (Q9NXA8 whole entry, looked up): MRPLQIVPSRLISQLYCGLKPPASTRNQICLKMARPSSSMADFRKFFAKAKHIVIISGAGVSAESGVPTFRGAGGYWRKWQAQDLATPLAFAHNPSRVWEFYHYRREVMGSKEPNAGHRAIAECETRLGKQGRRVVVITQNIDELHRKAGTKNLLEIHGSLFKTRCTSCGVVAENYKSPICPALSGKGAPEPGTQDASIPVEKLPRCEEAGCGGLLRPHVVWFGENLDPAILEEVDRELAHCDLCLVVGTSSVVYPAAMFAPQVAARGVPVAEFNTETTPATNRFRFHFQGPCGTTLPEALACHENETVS
ARNT-TACC3 inh: disrupts binding between human ARNT and TACC3. Q9Y6A5. AID 623870. AlphaScreen His-ARNT PAS-B/GST-TACC3 binding, luminescence; TACC3 fragment carries E629A point mutation. inhibition, % at 9.99 µM. 0.66% of 390,000 active;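 active = mean inhibition of replicates at least 50% and at least half of replicates each reaching 50%; inconclusive = half or more replicates reach 50% but mean below 50%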;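 also: 0% = complete ARNT plus TACC3 wells and 100% = ARNT alone without TACC3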
NSD2 inh: inhibitors of human histone methyltransferase NSD2. NSD2 peptide methylation, AlphaScreen, 120 min. inhibition, % at 12.5 µM. O96028. 0.54% of 310,000 active; in the data active = inhibition above about 50%
CASP6 VEID inh: inhibitors of human caspase-6 | P55212 | purified caspase-6, Z-VEID-R110 cleavage fluorescence | inhibition, % at 12.5 µM | 0.53% of 350,000 active;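 active = mean inhibition across replicates at least about 35%, with every replicate also reaching that limit, limit read from the data; inconclusive = only one of the two criteria met; inactive = neither criterion met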;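 also: 0% = median of neutral control wells and 100% = no fluorescence left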
Target sequence (P55212 24-179 limits assumed): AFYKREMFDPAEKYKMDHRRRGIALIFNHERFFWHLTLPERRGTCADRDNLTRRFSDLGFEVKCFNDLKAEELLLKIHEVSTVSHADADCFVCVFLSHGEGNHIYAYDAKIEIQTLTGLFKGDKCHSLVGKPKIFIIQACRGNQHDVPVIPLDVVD
Target sequence (P55212 194-293 limits assumed): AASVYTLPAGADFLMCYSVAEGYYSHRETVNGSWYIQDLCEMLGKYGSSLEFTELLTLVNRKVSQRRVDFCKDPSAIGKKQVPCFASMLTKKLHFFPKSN
The depositor's hits bear a star. A selection: hits, their analogues and other compounds. The true share with any hit is near 2.1%.

How did CCOc1ccc(N2CC(C(=O)NCC(=O)Nc3ccc(F)c(F)c3F)CC2=O)cc1 (stereo unspecified) do in these assays?
PfHsp90 set2: -10; SIRT5 inh: -3; ARNT-TACC3 inh: 15; NSD2 inh: -1; CASP6 VEID inh: 44*

How did CO[C@H]1CN(C)C(=O)c2ccc(NC(=O)c3cc(C)on3)cc2OC[C@@H](C)N(C)C[C@H]1C do in these assays?
SIRT5 inh: -3; ARNT-TACC3 inh: -9; CASP6 VEID inh: 0

How did C[C@@H]1CN([C@@H](C)CO)S(=O)(=O)c2ccc(C3=CCCCC3)cc2O[C@H]1CN(C)C(=O)Nc1ccc2c(c1)OCO2 do in these assays?
SIRT5 inh: 10; ARNT-TACC3 inh: 14; CASP6 VEID inh: -1

What do the screens show for `C=CCN1C=C2C(=O)C(C)(OC(=O)c3ccc(OC)cc3)C(=O)C(c3ccco3)=C2C=C1CCCC` (stereo unspecified)?
PfHsp90 set2: -1; ARNT-TACC3 inh: 2

What do the screens show for `O=C1NC(=O)C(=Cc2ccco2)S1`?
PfHsp90 set2: -11; ARNT-TACC3 inh: -8; NSD2 inh: 14; CASP6 VEID inh: 49*

Results for CCC(=O)OCOc1ccc(/C=C2/CCC(CN(C)C)C2=O)cc1 (stereo unspecified) ?
PfHsp90 set2: 143*; SIRT5 inh: 3; ARNT-TACC3 inh: -2; NSD2 inh: 10; CASP6 VEID inh: 4

What do the screens show for `CCOC1=C/C(=C/c2c(N)n3nc(CC(=O)N4CCCCC4)sc3nc2=O)C=CC1=O`?
PfHsp90 set2: -17; SIRT5 inh: 32*; ARNT-TACC3 inh: -16; NSD2 inh: 7; CASP6 VEID inh: 5

How did COc1ccc(C)cc1NC(=O)CCN1CC(C)OC(C)C1 (stereo unspecified) do in these assays?
PfHsp90 set2: 6; SIRT5 inh: 23*; ARNT-TACC3 inh: 2; NSD2 inh: -7; CASP6 VEID inh: 0

How did C[C@@H]1CCCCO[C@H](CN(C)Cc2ccc(Cl)c(Cl)c2)[C@@H](C)CN([C@H](C)CO)C(=O)c2cc(NS(=O)(=O)c3cccs3)ccc2O1 do in these assays?
SIRT5 inh: 7; ARNT-TACC3 inh: 21; CASP6 VEID inh: -2

What do the screens show for `O=C(NNC(=O)c1cccc(S(=O)(=O)Nc2ccccc2F)c1)c1ccncc1`?
SIRT5 inh: 18*; NSD2 inh: -1; CASP6 VEID inh: 1

Results for COCC(C)n1c(C)cc(C(=O)COC(=O)CCc2nc3ccccc3c(=O)[nH]2)c1C (stereo unspecified) ?
SIRT5 inh: 20*; ARNT-TACC3 inh: 1; NSD2 inh: 1; CASP6 VEID inh: -4

What do the screens show for `C[C@H]1CN([C@@H](C)CO)C(=O)c2cccc(NC(=O)c3cnccn3)c2O[C@H]1CN(C)Cc1ccc(Cl)c(Cl)c1`?
SIRT5 inh: -2; ARNT-TACC3 inh: 7; CASP6 VEID inh: -5

What do the screens show for `Nc1ccc(N=Nc2ccccc2)c2ccccc12`?
PfHsp90 set2: -2; SIRT5 inh: -1; ARNT-TACC3 inh: 10; NSD2 inh: 5; CASP6 VEID inh: -1

What do the screens show for `COc1ccc2c3c(ccc2c1)C(=O)/C(=C/O)CC3`?
PfHsp90 set2: 107*; ARNT-TACC3 inh: -4; NSD2 inh: -1; CASP6 VEID inh: 0

How did COc1ccc(CN2C[C@H](O)COC[C@@H]3O[C@H](CC(=O)N4CCc5ccccc5C4)CC[C@H]32)cc1 do in these assays?
SIRT5 inh: 15*; ARNT-TACC3 inh: 21; CASP6 VEID inh: -3

How did Cc1ccc([N+](=O)[O-])cc1NC(=O)C(C)N1CCCCC1 (stereo unspecified) do in these assays?
PfHsp90 set2: -6; SIRT5 inh: 1; ARNT-TACC3 inh: -5; NSD2 inh: -1; CASP6 VEID inh: 40*

What do the screens show for `COc1ccc(CN(C)C[C@H]2Oc3ccc(NS(=O)(=O)c4ccccc4)cc3C(=O)N([C@@H](C)CO)C[C@@H]2C)cc1`?
SIRT5 inh: 1; ARNT-TACC3 inh: -7; CASP6 VEID inh: 5

What do the screens show for `COc1ccccc1NC(=O)CSc1nnnn1-c1ccccc1OC`?
PfHsp90 set2: -3; SIRT5 inh: -3; ARNT-TACC3 inh: -3; NSD2 inh: -1; CASP6 VEID inh: 2

How did CCCCN(C(=O)c1cccc(S(=O)(=O)N2CCCC2)c1)c1c(N)n(CCC)c(=O)[nH]c1=O do in these assays?
PfHsp90 set2: -8; SIRT5 inh: 0; NSD2 inh: 0; CASP6 VEID inh: 2

Results for Cc1ccccc1S(=O)(=O)N(C)C[C@H]1OCc2ccccc2-c2c(n(C)c3ccccc23)C(=O)N([C@@H](C)CO)C[C@@H]1C ?
SIRT5 inh: 22*; ARNT-TACC3 inh: 23; CASP6 VEID inh: -2

How did COc1ccc(C(=O)Nc2nnc(C3=COCCO3)o2)cc1 do in these assays?
PfHsp90 set2: -28; SIRT5 inh: -1; ARNT-TACC3 inh: 58*; NSD2 inh: -3; CASP6 VEID inh: 8

Results for CC1(C(=O)Nc2cccc(C(F)(F)F)c2)Cc2c(-c3cccc(C(F)(F)F)c3)ccnc2O1 (stereo unspecified) ?
SIRT5 inh: 21*; NSD2 inh: -1; CASP6 VEID inh: -1

How did CCC(C)n1ncn(-c2ccc(N3CCN(c4ccc(O)cc4)CC3)cc2)c1=O (stereo unspecified) do in these assays?
PfHsp90 set2: -8; SIRT5 inh: -2; ARNT-TACC3 inh: 4; NSD2 inh: 22; CASP6 VEID inh: 0

Results for C[C@@H]1CCCCO[C@H](CN(C)Cc2ccc(C(F)(F)F)cc2)[C@@H](C)CN([C@@H](C)CO)C(=O)c2cc(NS(=O)(=O)c3ccccc3)ccc2O1 ?
SIRT5 inh: 20*; ARNT-TACC3 inh: 6; CASP6 VEID inh: 1

What do the screens show for `CC(=O)N(C)C[C@H]1Oc2ncc(-c3ccc(C(=O)N(C)C)cc3)cc2C(=O)N([C@@H](C)CO)C[C@@H]1C`?
SIRT5 inh: 2; ARNT-TACC3 inh: 10; CASP6 VEID inh: -1

How did CC(C)=CCc1c2c(c3occ(-c4ccc(O)cc4)c(=O)c3c1O)C=CC(C)(C)O2 do in these assays?
PfHsp90 set2: -31; ARNT-TACC3 inh: -14; CASP6 VEID inh: 4

How did O=C(/C=C/c1ccccc1)NC(=S)NNC(=O)c1ccco1 do in these assays?
PfHsp90 set2: -8; ARNT-TACC3 inh: 52*; NSD2 inh: 3

Results for COc1ccc(S(=O)(=O)N(C)C[C@@H]2OCc3ccccc3-c3c(n(C)c4ccccc34)C(=O)N([C@H](C)CO)C[C@H]2C)cc1 ?
SIRT5 inh: 16*; ARNT-TACC3 inh: -3; CASP6 VEID inh: -3

Results for CC(=O)Nc1cccc(NC(=O)CSc2nnc3ccc(-c4ccccn4)nn23)c1 ?
PfHsp90 set2: -21; SIRT5 inh: -2; ARNT-TACC3 inh: 23; NSD2 inh: -3; CASP6 VEID inh: -2

How did CN(C)C(=O)[C@@]1(Cc2ccccc2N=[N+]=[N-])N=C(c2ccc(OCCCO)cc2)O[C@H]1c1ccccc1N=[N+]=[N-] do in these assays?
SIRT5 inh: 4; ARNT-TACC3 inh: 12; CASP6 VEID inh: -1

How did C[C@@H]1CN([C@H](C)CO)C(=O)c2cc(NC(=O)Nc3cccc4ccccc34)ccc2O[C@@H](C)CCCCO[C@H]1CN(C)Cc1ccncc1 do in these assays?
SIRT5 inh: 2; ARNT-TACC3 inh: 5; CASP6 VEID inh: -1

Results for C[C@@H]1CN([C@@H](C)CO)C(=O)c2cc(NS(=O)(=O)c3cn(C)cn3)ccc2O[C@@H](C)CCCCO[C@@H]1CN(C)C(=O)Nc1cccc2ccccc12 ?
ARNT-TACC3 inh: 8
